A short description of assay [1]: NCI Yeast Anticancer Drug Screen. Data for the rad50 strain (AID 155).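 Note: 0% = growth of vehicle-only cultures of the same strain.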 Conditions: S. cerevisiae rad50 strain growth inhibition, active compounds read high; at 50.0 µM unless noted. In a few lines:
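Relative growth inhibition (compound vs vehicle) was measured in yeast with a defined repair-gene alteration.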

Assay [2] in a line: NCI Yeast Anticancer Drug Screen. Data for the mec2-1 strain (AID 157). As to conditions: S. cerevisiae mec2-1 strain, active compounds read high; at 50.0 µM unless noted. An outline of the steps:
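mec2-1 yeast strain, carrying an alteration in DNA damage repair or cell cycle control, was exposed to compounds; growth inhibition was measured relative to vehicle-treated controls.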

The nature of assay [3]: NCI Yeast Anticancer Drug Screen. Data for the sgs1 mgt1 strain (AID 161).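 Note: 0% = growth of cultures given vehicle only.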 As to conditions: S. cerevisiae sgs1 mgt1 strain, active compounds read high; at 50.0 µM unless noted. An outline of the steps: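 Compounds are added to genetically altered yeast, and growth is compared with cultures given vehicle alone to give percent inhibition.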
Assay [4] in a line: NCI Yeast Anticancer Drug Screen. Data for the cln2 rad14 strain (AID 165).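 Note: 0% = growth equal to vehicle treated cultures.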 As to conditions: S. cerevisiae cln2 rad14 strain, active compounds read high; at 50.0 µM unless noted. An outline of the steps:
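Yeast carrying cln2 and rad14 alterations (cell cycle control and DNA damage repair) were exposed to compounds. Growth inhibition was measured against vehicle-treated controls.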

Assay [5] in a line: NCI Yeast Anticancer Drug Screen. Data for the bub3 strain (AID 167). As to conditions: S. cerevisiae bub3 mutant strain, active compounds read high; at 50.0 µM unless noted. An outline of the steps:
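Screening used yeast with an engineered genetic alteration affecting cell cycle control. Compound-exposed cultures were compared with vehicle cultures, and reduced growth was taken as inhibition.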

Assay [6] can be described thus: NCI Yeast Anticancer Drug Screen. Data for the mlh1 rad18 strain (AID 175). Conditions: S. cerevisiae mlh1 rad18 strain growth inhibition, active compounds read high; at 50.0 µM unless noted. In a few lines: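 Growth inhibition of the yeast strain was measured after compound exposure and expressed relative to vehicle-treated controls. The strain carries defined defects in DNA damage repair.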

We go through 19 compounds from PubChem BioAssay (NCI).

Where “and” joins values, the source holds several entries; their conditions need not be identical. Identical values can stand only once. This is part of a sample that, as a whole, favours compounds with a hit. Of some 79,000 tested, about 15% had one in any assay. Unmarked numbers belong to inactive results. Calls of active or inactive are those of the source. Cut-off read from the data, not from the text of the source: active = growth inhibition above about 70%; inactive = the rest.

For `CCN(CC)CCN=Cc1ccccc1OC`, the growth inhibition in assay [1] was 15.9%; in assay [2], -29.5%; in assay [3], -3.85%; in assay [4], 3.15%; in assay [5], 11.3%; in assay [6], 15.2%.
Consider `Cc1ccc(S(=O)(=O)N/N=C/c2ccoc2)cc1`, for which the growth inhibition in assay [1] was -32.1%; in assay [2], -8.6%; in assay [3], -17.1%; in assay [4], -3.9%; in assay [5] it was 4.45%; in assay [6] it was -14.4%.
Take `Cc1nc2cccc3ccc4c5ccccc5cc1c4c32`: the growth inhibition in assay [1] was 70% (active); in assay [2], 15.2%; in assay [3], -25%; in assay [4], 0.9%; in assay [5], 21.6%; in assay [6], 49.3%.
Take `CCCC1OC(c2cc3c(cc2Br)OCO3)OCC1CC` (centres undefined): the growth inhibition in assay [1] was -4.5%; in assay [2] it was -8.9%; in assay [3] it was 9.25%; in assay [4], 3.1%; in assay [5], 23.1%; in assay [6], -4.7%.
In the case of `CC(COc1ccc(C(C)(C)C)cc1)OC=O` (centres undefined), the growth inhibition is 14.2% in assay [1]; 3.2% in assay [2]; 19.4% in assay [3]; -12.9% in assay [4]; 16.1% in assay [5]; -6.4% in assay [6].
Consider `O=C(O)CCCn1nnc2c(=O)[nH][nH]c(=O)c21`, for which the growth inhibition in assay [1] is 7.3%; in assay [2] it was 5.65%; in assay [3], 4.4%; in assay [4], -7.75%; in assay [5], -0.25%; in assay [6], 11.6%.
Consider `O=C(O)c1ccc(Nc2c3ccccc3nc3ccccc23)cc1`, for which the growth inhibition in assay [1] is 49%; in assay [2] it was 11.6%; in assay [3], 37.3%; in assay [4], 17.2%; in assay [5] it was 26.8%; in assay [6], 24.6%.
On to `Cc1ccc([N+](=O)[O-])cc1N1C(=O)c2ccccc2C1=O`, for which the growth inhibition in assay [1] was 14.5%; in assay [2] it was -13.6%; in assay [3], 12.6%; in assay [4], 8.2%; in assay [5], 13.6%; in assay [6], 13.2%.
On to `COc1ccc(-c2sc(/N=C/c3ccc(N(C)CCC#N)cc3)c(C#N)c2C)cc1OC`, for which the growth inhibition was 4% in assay [1]; -1.05% in assay [2]; 28.1% in assay [3]; 16.4% in assay [4]; 18.3% in assay [5]; 15.3% in assay [6].
As for `COC1CN(C(C)(C)C)C1`, the growth inhibition in assay [1] was 2.65%; in assay [2], 6.15%; in assay [3], -1.2%; in assay [4] it was 2.65%; in assay [5], 6.6%; in assay [6] it was 0.95%.
Regarding `CCC(CC)C(=O)NCCNC(=O)C(CC)CC`, the growth inhibition in assay [1] was 5.45%; in assay [2], -0.9%; in assay [3] it was 14.2%; in assay [4], -30.1%; in assay [5], -10.6%; in assay [6] it was -17.2%.
As to `CC(C)=C1C2C(C13C(=O)OC(C)(C)OC3=O)C2(C)C` (centres undefined), the growth inhibition in assay [1] is -10.5%; in assay [2], -16.9%; in assay [3], -11.6%; in assay [4] it was 7.9%; in assay [5], -21.6%; in assay [6] it was -9.2%.
Take `CC(C)CCCC(C)C1CCC2C3CC=C4CC(OC(=O)Nc5ccc(S(=O)(=O)NC6CCCCC6)cc5)CCC4(C)C3CCC12C` (centres undefined): the growth inhibition was -1.85% in assay [1]; -4.35% in assay [2]; 12.7% in assay [3]; -38.1% in assay [4]; -12.4% in assay [5]; 8.25% in assay [6].
Turning to `C/C(=C\c1ccccc1)c1ccccn1`, the growth inhibition was -2.25% and -1.9% in assay [1]; -4.6% and -17.4% in assay [2]; -6.25% and 10.8% in assay [3]; -68.8% and -22.6% in assay [4]; -19.1% and 15.2% in assay [5]; -7.4% and 8.3% in assay [6].
In the case of `ClCc1ccc(OCc2ccccc2)cc1`, the growth inhibition in assay [1] is -2.85%; in assay [2], -1.45%; in assay [3], -11.2%; in assay [4], 9.3%; in assay [5], -29.1%; in assay [6], -6.25%.
Turning to `COC(=O)C1=Nc2c(C)nn(-c3ccccc3)c2N=C(c2ccc([N+](=O)[O-])cc2)C1`, the growth inhibition was -18.4% in assay [1]; 0.6% in assay [2]; -0.55% in assay [3]; -67.1% in assay [4]; -34% in assay [5]; 10.3% in assay [6].
Regarding `O=C(O)CCC(=O)N1c2ccccc2CC1c1c[nH]c2ccccc12` (centres undefined), the growth inhibition in assay [1] is -8.45%; in assay [2], -13.9%; in assay [3], -6.55%; in assay [4], 18.6%; in assay [5] it was 2%; in assay [6], 5.6%.
For the compound `Cc1c(Cl)cccc1NC(=O)C(C)NCC(C)C` (centres undefined), the growth inhibition was -4.4% in assay [1]; -0.2% in assay [2]; -6.05% in assay [3]; -11.7% in assay [4]; 14.8% in assay [5]; -19.6% in assay [6].
As for `Cc1cccc(C)c1NC(=O)c1c(Cl)c(Cl)c(Cl)c(Cl)c1C(=O)O`, the growth inhibition in assay [1] is -25.9%; in assay [2], 11.8%; in assay [3] it was -15.7%; in assay [4], -20%; in assay [5], 4.55%; in assay [6], -18.2%.
